Each structure is given as a SMILES string. Hit rate of the full screen: of about 340,000 compounds, about 2,100 (0.62%) were called active. Only a sample is shown. Measured potencies and affinities stand elsewhere. A number with no mark means an inactive call.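 How the source made its calls: active means first-screen hits whose inhibition reached a set limit at any dose in the follow-up dose series; inconclusive means inhibition above the set first-screen limit but never retested; inactive means the rest.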

In the test the target is Rac GTPase-activating protein 1 (Homo sapiens) (UniProt Q9H0H5). Put plainly: MgcRacGAP GTPase-activating activity inhibitors, confirmation, biochemical, ADP Hunter fluorescence, primary and confirmatory (AID 624330).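 Further: fluorescence reports GDP produced by GAP-driven GTP hydrolysis.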 Particulars: MgcRacGAP-stimulated Rac1 GTP hydrolysis, at 30 µM, active compounds read high, GST-tagged Rac1 F28L mutant substrate.
Sequence of Rac GTPase-activating protein 1 (Homo sapiens) (Q9H0H5 whole entry, looked up): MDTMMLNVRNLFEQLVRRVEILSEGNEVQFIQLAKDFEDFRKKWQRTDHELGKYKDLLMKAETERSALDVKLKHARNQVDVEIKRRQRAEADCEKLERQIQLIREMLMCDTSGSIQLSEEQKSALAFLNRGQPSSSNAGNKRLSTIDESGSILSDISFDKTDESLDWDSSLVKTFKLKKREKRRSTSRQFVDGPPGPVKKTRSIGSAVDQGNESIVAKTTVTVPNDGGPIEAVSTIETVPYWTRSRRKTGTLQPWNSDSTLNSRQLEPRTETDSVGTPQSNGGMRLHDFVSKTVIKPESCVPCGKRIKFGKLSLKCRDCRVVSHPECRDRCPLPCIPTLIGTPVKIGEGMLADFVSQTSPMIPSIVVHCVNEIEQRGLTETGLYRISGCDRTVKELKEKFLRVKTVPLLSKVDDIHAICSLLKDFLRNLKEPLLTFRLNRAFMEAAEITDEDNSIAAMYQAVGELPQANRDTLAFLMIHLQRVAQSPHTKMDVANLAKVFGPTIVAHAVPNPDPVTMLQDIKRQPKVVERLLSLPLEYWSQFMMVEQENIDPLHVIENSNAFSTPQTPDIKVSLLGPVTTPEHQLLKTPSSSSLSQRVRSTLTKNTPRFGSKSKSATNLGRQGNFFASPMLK
Take `COc1ccc(Cl)cc1NC(=O)CN(C)C(=O)CCCNC(=O)c1ccc(Cl)cc1`: the inhibition – broadly, the relative decrease from the control value, in per cent – was -0.09%.

On to `CN(C)CCNC(=S)Nc1ccc(Cl)cc1`, for which the inhibition is 10.1%.

Consider `CC(=O)c1ccc(OCc2cc(C(=O)N3CC[C@@H]4CCCC[C@H]4C3)no2)cc1`, for which the inhibition was 8.61%. For the compound `COc1ccccc1NC(=O)CSc1nnc(-c2ccoc2C)n1CC1CCCO1` (stereo not given), the inhibition was 9.62%.

With `CCCN(CCC)Cc1c(C(=O)N/N=C/c2ccoc2)nnn1-c1nonc1N`, the inhibition is 6.21%.

Consider `S=C(NC1CCCCC1)N1CCN(C2CCCCC2)CC1`, for which the inhibition was 6.75%. Under `O=C(CSc1nc(Cc2ccccc2)nc2ccccc12)Nc1nc2c(s1)CCCC2` stands 18.2%; under `COc1cc(CNc2ccc(N3CCN(C(C)=O)CC3)cc2)ccc1OCc1ccc(F)cc1`, 28.5%; under `COc1cc(CNc2ccc(N3CCCC3)cc2)ccc1OCc1ccccc1`, 7.32%. With `COc1ccc(N2CCN(C(=O)NCc3ccc(OC)c(OC)c3)CC2)cc1` the figure was 23.4%; with `COc1ccc(N2CCN(C(=O)Cc3ccc(OC)c(OC)c3)CC2)cc1`, 21.6%. With `O=C(COc1ccccc1)NCC(c1ccco1)N1CCN(c2ccccc2)CC1` (stereo not given) the figure was -2.01%; with `CCCCCC(=O)Nc1ccc(N2CCOCC2)c(S(=O)(=O)Nc2ccc(OC)cc2)c1`, 10.2%. Regarding `CC(=O)Nc1c(-c2ccccc2)nc2ncccn12`, the inhibition was 16.1%.

Turning to `CCN(CC)C(=O)Cn1cc(C(=O)C(=O)N(C)C2CCN(C)CC2)c2ccccc21`, the inhibition is 0.15%.

Regarding `Fc1ccc(NC(=S)NCCN2CCOCC2)cc1`, the inhibition is 4.64%. Under `S=C(NCCN1CCOCC1)N/N=C/c1ccccc1` stands 6.95%; under `S=C(NCCCN1CCOCC1)Nc1ccc(Nc2ccccc2)cc1`, 36.5%.

Turning to `COc1cc(/C=N/NC(=S)NCCN2CCOCC2)cc(OC)c1O`, the inhibition is 15.1%. With `COc1cc(/C=N/NC(=S)NCCN2CCOCC2)cc(OC)c1OC` the figure was 7.18%; with `COc1cc(OC)c(OC)cc1/C=N/NC(=S)NCCN1CCOCC1`, -4.53%; with `O=S(=O)(c1cccc(-c2nc3ccccc3s2)c1)N1CCCC1`, 4.17%. For the compound `Cc1cc(C(=O)N(NC(=O)C(C)C)c2ccccc2)cs1`, the inhibition is 5.75%. Regarding `C=CCn1c(=O)c(C(=O)Nc2ccc(C)cn2)c(O)c2ccccc21`, the inhibition is 7.02%. With `CCOc1ccc(C(C(=O)NCC2CCCO2)N(Cc2ccccc2)C(=O)c2snc(C(N)=O)c2N)cc1` (stereo not given) the figure was 6.27%; with `C=CCc1cc(C=O)cc(OCC)c1O`, 4.85%; with `C=CCc1cc(/C=N/n2cnnc2)cc(OCC)c1O`, 8.86%. Under `CCC(/C=C1\Oc2ccc(OC)cc2N1C)=C\c1sc2ccccc2[n+]1CCCS(=O)(=O)[O-]` stands 20.6%.

For `CSc1sc2ccccc2[n+]1CCCS(=O)(=O)[O-]`, the inhibition was 6.67%. As for `O=C(COC(=O)c1cc(S(=O)(=O)N2CCOCC2)ccc1Cl)NCc1ccccc1`, the inhibition is -0.98%. Turning to `O=C(COC(=O)/C=C/c1ccc([N+](=O)[O-])cc1)Nc1ccc2[nH]c(=O)[nH]c2c1`, the inhibition was 8.57%. With `COc1ccc(Br)cc1CN(C)CC(=O)NCc1ccc(F)cc1` the figure was 30.8%; with `COc1ccc(Br)cc1CN(C)CC(=O)NCCc1ccc(S(N)(=O)=O)cc1`, -1.98%; with `COc1cccc(CNS(=O)(=O)c2ccc(N3CCCC3=O)cc2)c1`, 1.52%. Regarding `Cc1ccccc1NC(=O)c1cccc(S(=O)(=O)N2CCCCC2)c1`, the inhibition is 3.86%. With `CC(C)C(O)(CC#CCN1CCCC1)c1ccccc1` (stereo not given) the figure was 6.41%; with `CCn1cc(CN2CCC(C(=O)Nc3cccc(-c4cccc(OC)c4)c3)CC2)c(C)n1`, 4.15%. With `Cc1ccc(OCCOC(=O)Cn2nc(C)c([N+](=O)[O-])c2C)cc1` the figure was 7.43%; with `Cc1cccc(C)c1OCC(O)CN1CCN(c2ccccc2)CC1` (stereo not given), 4.36%.

As for `Cc1cccc(C(=O)Oc2ccc(/C=N/NC(=O)Cc3ccc([N+](=O)[O-])cc3)cc2)c1`, the inhibition was 1.03%. `O=C(Oc1ccc(/C=N/n2cnnc2)cc1)c1cccc([N+](=O)[O-])c1`: the inhibition is 13.5%.

With `CC1=NNC(=O)C1CC(=O)N/N=C/C(C)=C/c1ccccc1` (stereo not given), the inhibition was 13.2%. With `Cn1c(=O)c2c(nc(CN3CCCCC3)n2CCc2ccccc2)n(C)c1=O` the figure was 18.6%; with `Cc1ccc(OCC(=O)N2CCN(S(=O)(=O)c3ccccc3[N+](=O)[O-])CC2)cc1`, 5.54%. Under `C=CCOc1ccc(/C=N/NC(=O)C(C)Sc2ccccn2)cc1OC` (stereo not given) stands 6.97%. With `CN(NC(=O)Nc1ccc(Cl)cc1)c1ncc(C(F)(F)F)cc1Cl` the figure was 7.17%; with `COc1cc(/C=N/NC(=O)CCC(=O)NC2CCCCC2)ccc1C`, 9.37%. For the compound `CCCOc1ccc(/C=N/NC(=O)C(C)Sc2ccccn2)cc1OCC` (stereo not given), the inhibition is 9.98%. Under `COc1ccc(/C=N/NC(=O)CCCC(=O)NC2CCCCC2)cc1` stands 2.54%. With `COc1ccc(/C=N/NC(=O)CC(=O)NC2CCCCC2)cc1` the figure was 6.51%. With `Cc1ccc(/C=N/NC(=O)NN(C)c2ncc(C(F)(F)F)cc2Cl)cc1`, the inhibition was 4.41%.

For `COC(=O)c1ccc(/C=N/NC(=O)CC(=O)NC2CCCCC2)cc1`, the inhibition was -3.55%. Under `CCS(=O)(=O)N1CCC(C(=O)Nc2cc(Cl)ccc2O)CC1` stands 6.74%. With `Cn1cc(CN2CCCC(C(=O)c3nccn3C)C2)c(-c2cccc(Cl)c2)n1` (stereo not given) the figure was 0.46%; with `COc1ccc(C)c2sc(N(CCCN(C)C)C(=O)CS(=O)(=O)c3ccc(F)cc3)nc12`, 2.17%; with `CCOC(=O)Cc1nnc(NC(=O)CSc2ccc(Cl)cc2)s1`, 0.78%.

As for `COc1ccc(C(=O)O/N=C(/c2ccccc2)c2ccncc2)cc1`, the inhibition was 4.95%. Under `COc1ccc(C2C(=O)c3ccccc3C2=Nc2ccc(Br)cc2)cc1` (stereo not given) stands 8.86%.

For the compound `CCC(C)[C@H](NC(=O)OC(C)(C)C)C(=O)N/N=C/c1ccc2cc(OC)ccc2n1` (stereo not given in full), the inhibition was 7.33%. With `NS(=O)(=O)c1ccc(NC(=O)COC(=O)CCCN2C(=O)c3cccc4cccc(c34)C2=O)cc1` the figure was 1.26%; with `Cc1cc(C(=O)Nc2ccc(F)cc2F)on1`, 9.92%; with `CCn1c(SCC(=O)NCc2ccc(F)cc2)nc2c(c1=O)SC(C)C2` (stereo not given), 18%. Under `CCOc1ccc(/C=N/NC(=O)C(OC)c2ccccc2)cc1` (stereo not given) stands 3.79%; under `CCOc1cc(/C=N/NC(=O)C(=O)N/N=C/c2ccc(O)c(OCC)c2)ccc1O`, 10.8%; under `Oc1ccc(/C=N/NC(=S)NC2CC3CCC2C3)cc1` (stereo not given), 16.9%.

In the case of `C=CCOc1cccc(/C=N/NC(=O)C(OC)c2ccccc2)c1` (stereo not given), the inhibition is 7.19%. Under `COc1cccc(/C=N/NC(=S)NC2CC3CCC2C3)c1OC` (stereo not given) stands -1.35%; under `COc1cccc(/C=N/NC(=O)CSc2cccc3cccnc23)c1`, 5.24%. Under `O=C(CSc1cccc2cccnc12)N/N=C/c1cccc(O)c1` stands 3.05%; under `COc1ccc(C=NNC(=O)CCCC(=O)NN=Cc2ccc(OC)c(O)c2)cc1O`, 23%; under `CCCCc1nnc(NC(=O)CN2C(=O)C3CCCCC3C2=O)s1` (stereo not given), 6.64%. As to `O=C(N/N=C\c1cn[nH]c1-c1ccccc1)c1ccc([N+](=O)[O-])cc1`, the inhibition was 9.27%. Regarding `O=S(=O)(c1ccc(Cl)cc1)N1CCN(Cc2cccnc2)CC1`, the inhibition was 2.76%. With `Cc1c(C(=O)N2CCN(S(=O)(=O)c3ccccc3)CC2)oc2ccc(Br)cc12` the figure was 2.23%; with `Cc1ccccc1SCC(=O)NCC(c1ccc(F)cc1)N1CCOCC1` (stereo not given), 8.44%; with `N#CC1(NC(=O)CN2CCc3ccccc3C2)CCCC1`, -8.1%. Under `C#CCN1C=CC(=O)[C@@H](OC(=O)Nc2ccc(C)cc2)[C@H]1c1ccccc1Br` stands -0.32%; under `O=C(O)C1C2C=CC(C2)C1C(=O)NC1CCS(=O)(=O)C1` (stereo not given), 10.3%; under `O=C(NNC(=O)c1cccc(C(F)(F)F)c1)c1ccncc1`, 8.11%.

Regarding `Cc1cc(SCC(=O)Nc2ccc(O)cc2)n2ncc(-c3ccccc3)c2n1`, the inhibition was 4.14%. On to `CC1(C)N=C(SCC(=O)Nc2ccc(Cl)cc2)C(c2ccc(Cl)cc2)=N1`, for which the inhibition was 2.66%. With `COc1cc(C(=O)NNC(=O)c2cc(=O)[nH]c3ccccc23)cc(OC)c1OC` the figure was 5.5%; with `COc1cc(/C=N/NC(=O)Nc2ccccc2)ccc1OC(C)=O`, 13.7%; with `CCOc1ccc(/C=N/NC(=O)Nc2ccccc2)cc1`, 10.7%.

As for `CCN(CC)S(=O)(=O)c1ccc(OC)c(NC(=O)c2cn(CC)c3nc(C)ccc3c2=O)c1`, the inhibition was 7.32%. `CCOC(=O)COc1cccc2c(=O)n(CC(N)=O)ccc12`: the inhibition is 3.81%. Regarding `CCOc1ccc(/C=C2\NC(=S)NC2=O)cc1`, the inhibition was -0.61%. As for `COc1ccc(C=C2NC(=S)NC2=O)cc1`, the inhibition is 14.2%.

Regarding `CC(=O)Nc1ccc(OC(=O)c2ccc(Cl)cc2)cc1`, the inhibition was -3.42%.

On to `COC(=O)Cc1ccc(NC(C)=O)cc1`, for which the inhibition is 3.66%. Under `CCOC(=O)/C(=C/Nc1ccc(F)c(F)c1)[N+](=O)[O-]` stands -8.37%. With `Cc1cc(C)c2[nH]c(=O)c(C(c3nnnn3C(C)(C)C)N3CCN(C(=O)c4ccco4)CC3)cc2c1` (stereo not given) the figure was 1.84%; with `Nc1ccc(CCc2ccc(N)cc2)cc1`, 13.9%. With `Nc1ccc(SC(F)(F)F)cc1` the figure was -3.64%.

As to `Nc1ccc(-c2nnc(-c3ccc(N)cc3)o2)cc1`, the inhibition is 12.9%. Under `Nc1ccc(Sc2ccc([N+](=O)[O-])cc2)cc1` stands 7.67%; under `CN(C)c1ccc(N=Nc2ccccc2Br)cc1`, 8.09%.

As to `Nc1ccc(-c2cnc(-c3ccc(N)cc3)nc2)cc1`, the inhibition is 9.16%. For `CC(=O)c1ccc(N=Nc2ccc(N)cc2)cc1`, the inhibition is 0.6%. With `Cc1cc(N(C)C)ccc1N=Nc1ccc2ncccc2c1` the figure was 3.61%.
